# Test results from ChEMBL document CHEMBL3988442, “University of Dundee, Small-Polar-MMV Screening Library” (2021).
# “And” between values parts separate entries of the source, which are not always exact repeats. Equal entries are not always repeated. For part of these data: Potency and affinity values are given separately.
# What was measured:
# Parameters in all cases: scale not given: direction of the effect not stated beside the values
# [1] = molecular target: Protein translocase subunit SecA (Escherichia coli (strain K12)) (UniProt P10408); test: Assay to Identify E. coli SecA ATPase Inhibitors; format: functional; settings: 30 µM
# [2] = molecular target: T1, Ubiquitin-activating enzyme e1, putative (Leishmania donovani (strain BPK282A1)) (UniProt E9BSI1); test: Leishmania donovani Ubiquitin Activating Enzyme (LdE1); format: functional; settings: 30 µM
# T1 sequence (whole entry): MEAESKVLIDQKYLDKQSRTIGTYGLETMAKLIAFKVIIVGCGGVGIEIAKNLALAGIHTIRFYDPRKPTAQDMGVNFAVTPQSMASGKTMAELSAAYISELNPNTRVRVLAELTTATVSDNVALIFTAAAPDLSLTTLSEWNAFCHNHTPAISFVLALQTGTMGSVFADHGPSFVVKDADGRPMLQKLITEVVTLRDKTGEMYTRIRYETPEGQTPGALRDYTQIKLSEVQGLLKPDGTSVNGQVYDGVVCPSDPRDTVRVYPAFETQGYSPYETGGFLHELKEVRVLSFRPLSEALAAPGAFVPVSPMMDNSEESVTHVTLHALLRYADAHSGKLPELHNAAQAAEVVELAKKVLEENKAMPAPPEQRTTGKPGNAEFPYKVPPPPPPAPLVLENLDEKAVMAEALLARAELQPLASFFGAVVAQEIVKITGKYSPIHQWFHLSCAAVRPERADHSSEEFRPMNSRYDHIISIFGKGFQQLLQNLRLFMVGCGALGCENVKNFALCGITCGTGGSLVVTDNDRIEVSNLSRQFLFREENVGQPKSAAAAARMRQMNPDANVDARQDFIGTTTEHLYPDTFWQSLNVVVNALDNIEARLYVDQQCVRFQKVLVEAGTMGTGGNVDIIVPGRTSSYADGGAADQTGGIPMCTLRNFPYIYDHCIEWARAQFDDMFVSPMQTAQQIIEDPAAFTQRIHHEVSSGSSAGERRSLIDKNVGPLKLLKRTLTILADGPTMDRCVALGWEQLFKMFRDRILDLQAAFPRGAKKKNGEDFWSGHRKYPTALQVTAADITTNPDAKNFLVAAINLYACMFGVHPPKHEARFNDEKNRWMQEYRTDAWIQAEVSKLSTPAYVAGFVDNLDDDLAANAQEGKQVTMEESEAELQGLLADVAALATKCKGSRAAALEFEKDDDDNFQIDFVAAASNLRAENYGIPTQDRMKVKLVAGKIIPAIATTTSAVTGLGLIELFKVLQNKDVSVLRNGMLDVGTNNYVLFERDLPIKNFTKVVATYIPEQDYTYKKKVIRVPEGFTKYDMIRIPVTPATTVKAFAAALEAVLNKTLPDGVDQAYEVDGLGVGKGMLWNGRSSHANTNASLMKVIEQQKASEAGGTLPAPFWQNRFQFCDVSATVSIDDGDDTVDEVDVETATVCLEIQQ
# [3] = molecular target: AMP-activated protein kinase, AMPK (Homo sapiens) (UniProt P54646+O43741+P54619+Q9UGJ0+Q9Y478+Q13131+Q9UGI9); test: AMP-dependent Kinase enzyme assay. An in vitro enzyme assay that detects ADP turnover that is directly proportional to AMPK activity. This uses naive AMPK that is activated during the assay with MK-8722; format: functional; settings: 30 µM
# [4] = molecular target: Sialic acid-binding Ig-like lectin 9 (Homo sapiens) (UniProt Q9Y336); test: Hs-Siglec9 ALPHAscreen SOP 20170721; settings: 10 µM
# Trypanosoma cruzi = test: Trypanosoma cruzi phosphomannomutase and mannose-1-phosphate guanylyltransferase assay; format: functional; settings: 10 µM
# [5] = molecular target: T2, Arginase-2, mitochondrial (Homo sapiens) (UniProt P78540); test: in vitro enzyme assay to detect the production of urea directly proportional to the activity of Arginase II; format: functional; settings: 33.3 µM; also: in the data most compounds retested in dose-response had high values
# T2 sequence (whole entry): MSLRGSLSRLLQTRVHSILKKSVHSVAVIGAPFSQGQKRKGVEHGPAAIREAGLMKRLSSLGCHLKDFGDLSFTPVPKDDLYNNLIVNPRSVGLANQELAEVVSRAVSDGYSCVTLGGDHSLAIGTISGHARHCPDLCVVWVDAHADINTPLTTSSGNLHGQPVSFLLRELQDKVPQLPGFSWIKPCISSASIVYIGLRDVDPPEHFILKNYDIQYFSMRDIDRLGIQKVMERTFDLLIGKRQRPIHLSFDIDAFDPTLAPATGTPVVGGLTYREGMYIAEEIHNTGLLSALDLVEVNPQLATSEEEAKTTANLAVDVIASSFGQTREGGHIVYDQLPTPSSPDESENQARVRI
# [6] = molecular target: T3, Proteasome subunit beta (Trypanosoma cruzi) (UniProt O96673); test: Trypanosoma cruzi proteasome chymotrypsin-like activity (TcProtChymo) assay.; also: in the data most compounds retested in dose-response had high values; format: functional; settings: 9.37 µM
# T3 sequence (whole entry): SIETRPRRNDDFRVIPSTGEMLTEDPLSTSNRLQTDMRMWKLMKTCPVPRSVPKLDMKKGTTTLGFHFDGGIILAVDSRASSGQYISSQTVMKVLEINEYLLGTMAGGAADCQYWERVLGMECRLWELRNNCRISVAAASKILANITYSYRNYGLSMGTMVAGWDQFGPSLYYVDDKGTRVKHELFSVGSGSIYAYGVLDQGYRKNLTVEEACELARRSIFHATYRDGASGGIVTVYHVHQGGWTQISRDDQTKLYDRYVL
# N/A = test: Trypanosoma cruzi proteasome luciferase counter-screen; format: functional; settings: 9.37 µM
# Homo sapiens = species: Homo sapiens; test: To identify inhibition of the IFN signalling (Jak-Stat) pathway via expression of an eGFP reporter gene under the control of an IFN-stimulated response element (ISRE) containing MxA promoter.; format: functional; settings: 30 µM
# [7] = molecular target: T4, Tyrosyl-tRNA synthetase, putative (Trypanosoma cruzi (strain CL Brener)) (UniProt Q4DSP6); test: Trypanosoma cruzi tyrosyl tRNA synthetase (TcYRS) _High Tyrosine SOP; format: functional; settings: 30 µM; also: in the data most compounds retested in dose-response had high values
# T4 sequence (whole entry): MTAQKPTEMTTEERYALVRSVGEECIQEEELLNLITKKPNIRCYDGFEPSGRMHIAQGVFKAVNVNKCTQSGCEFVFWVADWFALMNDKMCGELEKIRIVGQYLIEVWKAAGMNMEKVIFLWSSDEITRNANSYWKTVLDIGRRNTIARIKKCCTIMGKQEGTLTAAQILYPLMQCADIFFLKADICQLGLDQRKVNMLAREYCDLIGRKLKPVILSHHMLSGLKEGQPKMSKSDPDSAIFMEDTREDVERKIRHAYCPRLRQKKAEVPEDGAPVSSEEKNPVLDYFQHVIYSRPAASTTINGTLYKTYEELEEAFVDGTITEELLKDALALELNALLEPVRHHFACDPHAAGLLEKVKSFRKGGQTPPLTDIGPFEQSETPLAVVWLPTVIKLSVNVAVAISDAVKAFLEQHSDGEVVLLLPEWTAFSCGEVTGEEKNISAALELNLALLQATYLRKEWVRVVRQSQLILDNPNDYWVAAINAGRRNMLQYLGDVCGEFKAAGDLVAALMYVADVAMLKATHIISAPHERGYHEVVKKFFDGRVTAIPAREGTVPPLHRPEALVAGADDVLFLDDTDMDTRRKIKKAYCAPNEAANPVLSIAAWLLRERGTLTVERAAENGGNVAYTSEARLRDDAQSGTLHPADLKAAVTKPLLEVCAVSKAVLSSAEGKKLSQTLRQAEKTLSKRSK
# [8] = molecular target: T4, Tyrosyl-tRNA synthetase, putative (Trypanosoma cruzi (strain CL Brener)); test: Trypanosoma cruzi tyrosyl tRNA synthetase (TcYRS) SOP; format: functional; settings: 30 µM
# [9] = molecular target: Chromo domain-containing protein 1 (Saccharomyces cerevisiae (strain ATCC 204508 / S288c) (Baker's yeast)) (UniProt P32657); test: ScCHD-1 Enzyme Inhibition Assay; format: functional; settings: 30 µM; also: in the data most compounds retested in dose-response had high values
# Chain of Chromo domain-containing protein 1 (Saccharomyces cerevisiae (strain ATCC 204508 / S288c) (Baker's yeast)) (P32657 whole entry, the tested form may be a part): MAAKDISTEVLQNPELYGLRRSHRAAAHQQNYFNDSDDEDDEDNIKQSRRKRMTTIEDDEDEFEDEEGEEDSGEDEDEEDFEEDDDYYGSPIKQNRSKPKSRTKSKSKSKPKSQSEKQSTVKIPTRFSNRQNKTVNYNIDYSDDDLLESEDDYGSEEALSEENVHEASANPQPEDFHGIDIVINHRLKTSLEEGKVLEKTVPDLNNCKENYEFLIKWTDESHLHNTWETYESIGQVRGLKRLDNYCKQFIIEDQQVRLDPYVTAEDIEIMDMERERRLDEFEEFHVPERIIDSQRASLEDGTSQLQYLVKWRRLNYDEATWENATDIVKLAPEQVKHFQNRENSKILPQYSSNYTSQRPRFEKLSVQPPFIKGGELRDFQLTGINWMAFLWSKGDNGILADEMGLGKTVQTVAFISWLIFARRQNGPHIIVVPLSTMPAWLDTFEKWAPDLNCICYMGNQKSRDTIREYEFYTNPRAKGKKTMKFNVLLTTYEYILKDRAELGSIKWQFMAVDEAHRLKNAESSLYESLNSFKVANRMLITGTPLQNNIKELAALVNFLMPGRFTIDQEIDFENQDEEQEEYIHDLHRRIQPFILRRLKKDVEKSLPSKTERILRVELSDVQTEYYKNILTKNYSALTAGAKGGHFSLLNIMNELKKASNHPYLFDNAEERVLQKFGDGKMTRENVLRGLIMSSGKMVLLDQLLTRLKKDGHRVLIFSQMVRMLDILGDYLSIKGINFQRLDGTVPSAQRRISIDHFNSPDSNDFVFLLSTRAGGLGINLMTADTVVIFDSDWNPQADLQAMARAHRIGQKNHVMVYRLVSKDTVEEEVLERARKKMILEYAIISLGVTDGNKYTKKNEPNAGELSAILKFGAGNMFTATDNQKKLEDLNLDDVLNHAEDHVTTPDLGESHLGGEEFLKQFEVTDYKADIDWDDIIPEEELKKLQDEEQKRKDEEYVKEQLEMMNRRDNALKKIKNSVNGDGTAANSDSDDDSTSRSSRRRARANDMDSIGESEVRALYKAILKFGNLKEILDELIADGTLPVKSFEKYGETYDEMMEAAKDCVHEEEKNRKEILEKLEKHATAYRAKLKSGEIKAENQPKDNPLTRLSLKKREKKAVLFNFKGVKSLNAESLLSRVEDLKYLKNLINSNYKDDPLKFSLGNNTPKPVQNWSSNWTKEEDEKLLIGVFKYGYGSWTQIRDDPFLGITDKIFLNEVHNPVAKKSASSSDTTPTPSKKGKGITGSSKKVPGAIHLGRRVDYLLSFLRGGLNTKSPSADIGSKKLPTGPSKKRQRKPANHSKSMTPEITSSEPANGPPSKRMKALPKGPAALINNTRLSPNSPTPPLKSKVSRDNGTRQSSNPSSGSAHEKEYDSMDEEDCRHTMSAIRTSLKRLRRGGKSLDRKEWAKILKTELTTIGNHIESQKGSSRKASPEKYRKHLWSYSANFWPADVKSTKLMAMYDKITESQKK
# Chain of Sialic acid-binding Ig-like lectin 9 (Homo sapiens) (Q9Y336 whole entry): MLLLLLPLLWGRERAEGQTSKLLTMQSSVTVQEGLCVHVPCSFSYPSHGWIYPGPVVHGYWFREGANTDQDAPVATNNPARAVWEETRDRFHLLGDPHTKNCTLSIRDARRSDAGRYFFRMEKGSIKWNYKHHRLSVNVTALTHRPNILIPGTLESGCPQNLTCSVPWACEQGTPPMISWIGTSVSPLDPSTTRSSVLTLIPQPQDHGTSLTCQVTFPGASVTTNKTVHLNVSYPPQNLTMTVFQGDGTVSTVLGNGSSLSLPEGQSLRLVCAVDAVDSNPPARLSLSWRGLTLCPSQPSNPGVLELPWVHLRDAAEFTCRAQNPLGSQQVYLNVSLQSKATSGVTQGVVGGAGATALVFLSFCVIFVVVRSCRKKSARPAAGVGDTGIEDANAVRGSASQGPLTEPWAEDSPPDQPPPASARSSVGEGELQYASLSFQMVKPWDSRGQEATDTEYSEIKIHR
# Chain of Protein translocase subunit SecA (Escherichia coli (strain K12)) (P10408 whole entry): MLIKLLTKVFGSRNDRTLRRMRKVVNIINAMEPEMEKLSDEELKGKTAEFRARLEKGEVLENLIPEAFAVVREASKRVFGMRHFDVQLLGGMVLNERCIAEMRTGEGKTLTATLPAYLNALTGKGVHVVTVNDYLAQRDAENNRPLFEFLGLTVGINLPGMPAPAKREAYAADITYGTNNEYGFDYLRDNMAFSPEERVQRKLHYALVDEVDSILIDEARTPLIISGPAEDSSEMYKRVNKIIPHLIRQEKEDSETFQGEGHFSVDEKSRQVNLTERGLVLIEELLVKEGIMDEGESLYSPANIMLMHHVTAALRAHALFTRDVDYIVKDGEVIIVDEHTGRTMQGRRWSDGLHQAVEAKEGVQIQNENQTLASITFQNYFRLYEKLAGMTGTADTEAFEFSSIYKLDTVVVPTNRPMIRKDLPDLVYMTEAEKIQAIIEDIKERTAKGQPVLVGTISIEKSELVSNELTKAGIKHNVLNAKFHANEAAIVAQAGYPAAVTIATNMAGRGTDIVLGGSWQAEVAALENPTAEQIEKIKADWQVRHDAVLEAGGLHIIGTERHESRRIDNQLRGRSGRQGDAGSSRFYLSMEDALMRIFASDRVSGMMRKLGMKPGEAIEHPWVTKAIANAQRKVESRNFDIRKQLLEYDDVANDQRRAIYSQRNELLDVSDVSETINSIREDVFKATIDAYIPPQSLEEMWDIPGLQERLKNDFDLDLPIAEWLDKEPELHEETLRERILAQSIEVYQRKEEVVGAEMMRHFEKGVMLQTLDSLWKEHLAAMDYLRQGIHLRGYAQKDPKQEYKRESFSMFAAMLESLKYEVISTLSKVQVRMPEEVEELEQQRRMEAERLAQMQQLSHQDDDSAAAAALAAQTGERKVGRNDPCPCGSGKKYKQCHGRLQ
SMILES,Percent Effect [1],Percent Effect [2],Percent Effect [3],Percent Effect [4],Percent Effect (Trypanosoma cruzi),Percent Effect [5],Percent Effect [6],Percent Effect (N/A),Percent Effect (Homo sapiens),Percent Effect [7],Percent Effect [8],Percent Effect [9]
Cc1cc(C2CCCN(C(=O)c3c(C)noc3C)C2)n[nH]1 (stereo not drawn),-3.57%,2.63%,9.83%,9.23%,0.292%,-20.1%,16.6% and 37.9% and 18.8%,18% and 16.2%,-5.01%,7.45%,7.79%,-1.42%
Cc1ccc(C(=O)Nc2cn[nH]c2)cc1C,0.399%,18.4%,16.7%,3.99%,0.188%,1.15%,53% and 40.4% and 50.9%,27.1% and 25%,5.81%,11.3%,24.4%,-9.31%
Cc1cc(S(=O)(=O)Nc2cccc(-n3cccc3)c2)sc1C(=O)O,1.39%,0%,12.1%,7.4%,4.99%,-0.248%,36.5% and 37.6% and 37.3%,19.1% and 16.4%,-6.8%,-43%,-38.3%,32.5%
CCc1nc(COc2ccc(OCc3cnn(C)c3)cc2)no1,-3.52%,13.5%,-5.93%,21.3%,3.86%,4.29%,50.7% (2×) and 48.5%,32% and 28.2%,23.4%,3.7%,19.5%,-9.15%
CC(C1CC1)N(C)C(=O)c1cnc(-c2ccc3c(c2)OCO3)s1 (stereo not drawn),-5.81%,0%,11.9%,0.585%,-3.33%,-1.82%,68.6% and 72.1% and 62.6%,34.7% and 35.5%,12.2%,-2.15%,-2.5%,-10.2%
Cc1cnn(C2CN(CC(=O)NCc3ccccn3)C2)c1,0.391%,26.3%,-12.2%,-9.97%,7.56%,-4.32%,63.5% and 62% and 58.8%,11.6% and 13.6%,-8.2%,17.2%,25.9%,-5.97%
O=C(O)c1ccc(F)c(S(=O)(=O)Nc2ccc(-n3cccn3)c(Cl)c2)c1,-5.92%,-2.67%,-7.61%,-0.566%,-2.63%,0%,16.3% and 16.5% and 41.1%,15.6% and 20.6%,-13.3%,-1.64%,1.24%,-4.16%
Cc1cc(N2CCN(CC(=O)N(C)C)CC2)nc(-c2ccncc2)n1,-6.79%,23.7%,-6.29%,-5.92%,11%,-11.8%,35.2% and 34.4% and 30.2%,18.5% and 14.6%,5.2%,20.2%,28.6%,-6.26%
Cc1ccc(CN(C)C(=O)CN2CC(n3cccn3)C2)o1,-6.67%,2.63%,17.5%,-1.07%,-1.46%,-4.73%,23.1% and 34.2% and 27.3%,20.4% and 19.7%,22.7%,-2.13%,-2.6%,-1.83%
Cc1ccc(S(=O)(=O)N2CCc3nc(C4CCNCC4)ncc3C2)cc1,-3.69%,9.46%,-15.7%,1.15%,2.77%,-4.41%,21.6% and 22.5% and 38.9%,8.48% and 9.51%,9.56%,17.2%,24.7%,-21.4%
CNC(=O)N1CC[C@@H]2CN(Cc3cccnc3)S(=O)(=O)[C@@H]2CC1,-2.59%,8.11%,4.84%,-4.72%,1.27%,0.319%,11.4% and 31.6% and 11.9%,5.24% and 4.76%,-15.6%,0%,15.4%,0.163%
CC(O)CNCc1ccc(OCc2ccc3c(c2)OCCO3)cc1 (stereo not drawn),0.112%,10.5%,0.644%,-9.17%,-3.6%,-2.37%,61.5% and 58.6% and 62.4%,31.4% and 28.6%,-4.62%,1.06%,5.2%,-3.79%
Cc1nc(CN2CCOC(CNc3cccnn3)C2)oc1C (stereo not drawn),-1.3%,0%,-22.1%,-5.8%,0.283%,28.9%,30.6% and 26.7% and 36.4%,11.3% and 10.2%,11.3%,2.46%,-8.64%,-0.197%
Cn1cc(-c2cnc(N3CCOCC3)nc2)cc1C(=O)O,-3.79%,5.41%,2.15%,1.49%,5.08%,18.3%,100% (2×) and 98.7%,97.4% and 97.5%,5.61%,5.94%,11%,-7.1%
Cn1cccc1C(=O)N1CCC2(CC1)CN(c1cncnc1)C(=O)CO2,-7.32%,-189%,-15.1%,-0.563%,-6.69%,-1.17%,51% and 53.6% and 55.8%,4.36% and 0.727%,18.6%,-69.2%,-150%,-4.5%
Cc1cnn(CC2CN(c3cnc4ccccc4n3)CCO2)c1 (stereo not drawn),-8.32%,15.2%,2.77%,14.7%,12%,-4.56%,38.1% and 39.2% and 44.7%,20.3% and 14.5%,14.6%,4.43%,21.5%,-12.5%
CC(Cn1cccn1)NCc1csc(-c2ccccc2F)n1 (stereo not drawn),-1.44%,-5.41%,-14.2%,7.22%,3.87%,-4.41%,90.3% and 88.1% and 85%,59.5% and 61%,13.2%,1.48%,11.1%,-4.62%
COc1cc(/C=C/c2ncc(C(=O)O)s2)cc(Cl)c1O,3.12%,13.9%,50.5%,-3.01%,0.923%,4.95%,99.9% and 99% and 99.8%,92.6% and 91.5%,-2.51%,4.17%,15.2%,-33.3%
CC(C)c1cc2c(O)nc(CSCC(=O)O)nc2s1,-4.64%,6.67%,7.73%,3.74%,3.93%,-2.99%,70.5% and 64.5% and 63.5%,32% and 29.1%,1.31%,4.23%,10.3%,-9.79%
